Assay results published in ChEMBL document CHEMBL3988442, “University of Dundee, Small-Polar-MMV Screening Library” (2021).
Screen size: about 48,000 compounds; about 13,000 (27%) showed an effect of 50% or more. The list shows a part of the results.

system: Wolbachia pipientis; assay: Anti-Wolbachia Cell-Based Screen; format: functional; parameters: scale not given: in the data most compounds retested in dose-response had high values; settings: 5 µM

| SMILES | Percent Effect [%] |
| --- | --- |
| CNS(=O)(=O)c1ccc(CNC(=O)NCC2CCCO2)cc1 (centres undefined) | -4.659 |
| CC(C)Cc1noc(CN2CCCN(C(=O)c3ccccc3Cl)CC2)n1 | -15.62 |
| O=C(NCc1sc2ccccc2c1Cl)c1cc2n(n1)CCNC2 | 92.76 |
| COc1ccc(CN2CCCC(Cn3nc(C)nc3C)C2)cc1F (centres undefined) | -3.884 |
| CS(=O)(=O)CCS(=O)(=O)Cc1cc(Cl)c2c(c1)OCCCO2 | -7.786 |
| Cc1cc(N(C)CCN(C)C2CCCC2)n2nc(C)cc2n1 | 9.952 |
| CN(Cc1cccc2ncccc12)C(=O)CCC(F)(F)F | -3.963 |
| CS(=O)(=O)N[C@@H]1CCN(Cc2nccs2)[C@H]1Cc1ccncc1.O=C(O)C(F)(F)F.O=C(O)C(F)(F)F | -21.66 |
| CCC(NC(=O)CN(C)Cc1ccc(C)o1)c1ccc(C)cc1 (centres undefined) | 3.05 |
| Cc1ccc(CN2CCOCC3(CCN(Cc4cccs4)C3)C2)o1.O=C(O)C(F)(F)F.O=C(O)C(F)(F)F (centres undefined) | 110.5 |
| Cn1cc(Cl)cc1C(=O)N1CCC2(CCCN(CC3CC3)C2=O)C1 (centres undefined) | -20.81 |
| CC(C)Cc1cc(C(=O)N2CCCC(n3cncn3)C2)[nH]n1 (centres undefined) | 6 |
| COCCC(=O)N1CCN(CC2CC2)c2nc(C)ccc2C1.O=C(O)C(F)(F)F | -15.14 |
| CC(C)[C@H]1CN(c2ccnc(N)n2)C[C@@H]1NC(=O)C1(C#N)CCOCC1 | 89.33 |
| COc1cc(CN(C)C(=O)NCc2nccs2)ccc1SC | -21.32 |
| COc1cc(OC)cc(C2(O)CCN(Cc3nc(C)c(C)o3)CC2)c1 | -6.043 |
| CC(C)(C)CCCC(=O)NS(=O)(=O)CC1CC1 | -9.167 |
| COc1ccc2c(c1)OCC(Cc1ccc(C)nc1N)C2 (centres undefined) | 95.38 |
| CN1CCCC(CNS(=O)(=O)N2CCc3ccccc3C2)C1 (centres undefined) | 2.763 |
| COc1ccc(CN(C)C(=O)c2nnc(CN(C)C)o2)cc1 | -11.59 |
| Cc1cc(N(C)C)nc(C2COCCN2Cc2cscn2)n1 (centres undefined) | 100.1 |
| CCC(O)Cn1nc(CCSC)nc1-c1ccc2[nH]ccc2c1 (centres undefined) | 4.032 |

| SMILES | Percent Effect [%] |
| --- | --- |
| O=C(NCCCNC(=O)c1ccccc1)Nc1ccc(F)cc1F | 98.16 |
| O=C(O)C(F)(F)F.O=C1N(CC2CC2)CCC12CCN(Cc1ccoc1)CC2 | 112.5 |
| O=C(CN1CCOC(Cn2cncn2)C1)NC(C1CC1)C1CC1 (centres undefined) | -5.3 |
| CCC(C)(C)n1nnnc1C(c1cccs1)N1CCc2ccccc2C1 (centres undefined) | 110.2 |
| Cc1ccc(N2C(=O)N[C@@H]3CCN(C(=O)C4CCCC4)[C@@H]3C2=O)cc1 | -4.286 |
| CCO[C@@H]1CCN(C(=O)N(C)C)[C@@H]1Cc1cnn(C)c1 | 6.075 |
| O=C(O)C(F)(F)F.O=C(c1ccsc1)N1CCO[C@@H]2CN(Cc3nccs3)C[C@@H]2C1 | 102 |
| CC(C)c1ccc(CNC(C)c2ccc(S(C)(=O)=O)cc2)cc1 (centres undefined) | 0.134 |
| O=C(NCc1cc(-c2ccccc2)no1)NCC1CCCO1 (centres undefined) | 63.77 |
| CCN(CCNC(=O)c1cccc(C)c1C)C1CC1 | 95.34 |
| Cc1cccc(S(=O)(=O)N2Cc3nccn3CC(CN(C)C)C2)c1 (centres undefined) | 117.9 |
| Cc1csc(N2CCN(Cc3ccn(C)c(=O)c3)CC2)n1 | 7.447 |
| COc1c(Br)cccc1CCNC(=O)c1ncoc1C | -6.421 |
| COc1ccc(CCC(=O)NCc2cc(C)on2)cc1 | 0.6679 |
| CC(C)(C)c1n[nH]c(C2CN(C(=O)CCc3cscn3)CCO2)n1 (centres undefined) | -3.136 |
| CCN1CCOC(CNc2nccc(C(F)(F)F)n2)C1 (centres undefined) | -2.512 |
| CCn1c(N)nc2cc(C(=O)N3CCN(c4ccncc4)CC3)cnc21 | -2.234 |
| COCCN1CCCn2c(nc(CNS(C)(=O)=O)cc2=O)C1.O=C(O)C(F)(F)F | 96.89 |
| CCc1cnc(NCC2OCCc3ccccc32)nc1 (centres undefined) | 32.64 |
| COc1ccc(CN2C[C@H]3CN(C(=O)c4ccno4)CCN3C2=O)cc1 | -1.817 |
| CC(C)Cn1c2c(ccc1=O)CC(NC(=O)c1ccsc1)CC2 (centres undefined) | -16.59 |
| Cc1ccc(-c2nc(CSCCC(=O)NC(N)=O)co2)c(C)c1 | 110.2 |

| SMILES | Percent Effect [%] |
| --- | --- |
| Cn1ccnc1CN1CCCN(C(=O)c2ccc3c(c2)COC3)CC1 | -4.984 |
| CCc1cnc(CN(C(C)=O)C2CCN(CCc3ccncc3)C2)o1 (centres undefined) | 111.3 |
| CN(C)C(=O)COCc1nn(C)c2c1CCN(Cc1ccco1)C2.O=C(O)C(F)(F)F | -2.792 |
| Cc1cc(CN[C@H](C(N)=O)[C@@H](C)O)c(C)s1 | -13.15 |
| NS(=O)(=O)N1CCC(C(=O)Nc2cccc(OC(F)F)c2)CC1 | 23.74 |
| CN1CCN(Cc2ccccc2CNC(=O)c2cc(Br)ccc2F)CC1 | -18.53 |
| NCC(=O)N1CCC2(CC1)CN(C(=O)Cc1ccc(Cl)cc1)CCO2 | 111 |
| C[C@@H]1CN(C(=O)c2nc3sccn3c2-c2ncc[nH]2)C[C@H](C)O1 | 88.09 |
| CCCS(=O)(=O)N1CCC2(CC(=O)N(c3cnn(C)c3)C2)C1 (centres undefined) | 9.344 |
| COC(=O)C1CCN(C(=O)c2ccc(NS(C)(=O)=O)c(C)c2)CC1 | -4.777 |
| O=C(c1cn(CCN2CCCCC2)nn1)N1CCCCO1 | -10.33 |
| CC(=O)c1cccc(OCCCC(=O)NC(C#N)CC(C)C)c1 (centres undefined) | -6.212 |
| Cc1ccccc1[C@@H]1CN(C(=O)c2ccc3[nH]nnc3c2)C[C@H]1C(=O)O | 1.706 |
| CCOC(=O)N1CCN(C(=O)c2ccc3ccn(C)c3c2)CC1 | 0.8286 |
| CCNC(=O)[C@@H]1CCCN1C1(C(=O)NC)CCCCC1.Cl | 1.197 |
| CCCNC(=O)c1cc2c(c3ccccc3n2C)n1C(=O)N(C)C | -57.33 |
| COCCN(Cc1ccco1)Cc1nc(-c2ccccc2C)no1 | -8.039 |
| NC(=O)C1CCN(Cn2nc(-c3ccc(F)cc3)oc2=O)C1 (centres undefined) | 1.615 |
| COC(=O)CCCn1ccnc1-c1ccccc1 | 2.023 |
| O=C(CN1CCCNC1=O)N1CCCC(c2nccs2)C1 (centres undefined) | -4.052 |
